Results reported in ChEMBL document CHEMBL4513216, “Probing the Open Global Health Chemical Diversity Library for Multistage-Active Starting Points for Next-Generation Antimalarials” (ACS Infect Dis, 2020).
The whole screen tested about 65,000 compounds, of which about 2,100 (3.2%) showed an effect of 50% or more. The median lay at about -52%. This excerpt belongs to a sample that is enriched for strong results.

Tested on: Plasmodium falciparum
Test: Screen against P. falciparum Asexual Blood Stage (ABS), at 5uM
Format: functional, Dd2
Settings: tested at 5 uM

| Compound | INHIBITION [%] |
| --- | --- |
| CNC(=O)Cc1ccccc1NC(=O)N[C@H]1c2ccccc2C[C@H]1O | -69.7 |
| Cc1nc(C)n(CC2CCCN2Cc2coc(-c3cccs3)n2)n1 (configuration not stated) | -63.6 |
| Cn1cc(NC(=O)N2CCC2c2ccccc2)ccc1=O (configuration not stated) | 54.8 |
| CC(Oc1ccc2c(c1)OCO2)C(=O)N1CCC(N2CCOCC2)CC1 (configuration not stated) | -162 |
| Cc1cccc2cc(CO)c(N3Cc4cnc(C(C)(C)C)nc4C3)nc12 | 66.5 |
| CC1=C[C@@H](CC#N)[C@H](C(C)C)C[C@H]1CC(=O)N1CCN(C)CC1 | 44.5 |
| Cc1ncnc2c1CCN(C(=O)N(C)C)CC2 | -100 |
| COc1ccc(-c2ccnc(C3CCNCC3)c2)cc1 | 30.9 |
| CCNC(=O)C1(Cc2ccc(-c3ccccc3)cc2)CCCNC1 (configuration not stated) | 27.7 |
| CCn1c(CN2CCN(CCOC)CC2)nc2c(F)cccc21 | 68.6 |
| COc1cccc([C@H]2CN(C(=O)c3ccccc3)[C@@H]3CCCN[C@H]23)c1 | 56.5 |
| C[C@H](O)CNc1cc(-c2ccncc2)ncn1 | -170 |
| CC(NC(=O)CN1CCN(c2ccncc2Cl)CC1)c1ccco1 (configuration not stated) | -106 |
| Cc1ccccc1OCn1ccc(C(=O)NCCN2CCOCC2)n1 | -44.8 |
| CCn1ccnc1CN1CCN(CC(=O)NC(=O)NC2CC2)CC1 | -97.3 |
| CN1CCN(C[C@@H]2CN(C(=O)c3ccccc3C#N)C[C@@H]2CO)CC1 | -106 |

| Compound | INHIBITION [%] |
| --- | --- |
| CCn1c(=O)nc(N)c2c(-c3ccc(OC)cc3)csc21 | -67.6 |
| O=C(CCN1CCCCC1c1cc2ccccc2[nH]1)N1CCOCC1 (configuration not stated) | 39.3 |
| Cc1ccccc1C1(C(=O)NCCN2CCCCC2C)CCOCC1 (configuration not stated) | 28.2 |
| CO[C@H]1CN(C(C)C)C[C@@H]1NC(=O)c1cc(COc2ccccc2)[nH]n1 | 57.2 |
| O=C(O)CN1CCC(F)(F)C2(CCN(c3ccccc3)C2)C1 (configuration not stated) | 67.6 |
| CCCc1cc(N2CCC(NCC3(O)CCN(C)CC3)CC2)nc(C)n1 | 51.2 |
| CCc1nc(CC(=O)N2CCn3c(nnc3C(F)(F)F)C2)cs1 | -206 |
| CCCc1noc(CCCC(=O)N2CCCC2c2cnn(C)c2)n1 (configuration not stated) | -37 |
| Cc1cnn(CCNCc2ccc(OCc3ccccn3)cc2)c1 | -12.3 |
| OC1CCN(Cc2c(C3CCCNC3)[nH]c3ncccc23)CC1 (configuration not stated) | -65.3 |
| CCCc1nc(N2CCCCCC2)c2c(n1)c(C)nn2CC | 22.2 |
| CN(C)C(=O)COCc1cncc2c1CCN(Cc1ccccn1)C2 | 25.8 |
| CC(O)CN(C(=O)NC1CC1)C(C)C (configuration not stated) | -10.2 |
| CC(C)c1ncc2c(n1)CN(CC(=O)Nc1ccncc1)CC2 | -23.6 |
| OCCN1CCN(Cc2cnc3c(-c4ccccc4)cnn3c2)CC1 | 20.3 |
| CN(C)CCOCC1CN(Cc2ccsc2)Cc2ccnn2C1 (configuration not stated) | 38.6 |
